Results filed as inconclusive are left out. Entries that show only a call come without a potency. The source made the active and inactive calls. Calls follow the shape of the dose curve; as a rule, active = well fitted inhibition curve with a large enough effect; inconclusive = small, poorly fitted or top-dose-only effect; inactive = no such curve, though single readings can be large or run the other way.
Biological target: Thyroid hormone receptor beta (Homo sapiens) (UniProt P10828)
Assay: Concentration Response Confirmation Assay for Inhibitors of the Interaction of Thyroid Hormone Receptor and Steroid Receptor Coregulator 2
Outline: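 Fluorescence polarization with 0.6 uM human TRβ ligand-binding domain and 20 nM Texas Red SRC2 peptide, in Tris buffer with 1 uM T3 and 5% DMSO. Read after 5 hr at ambient temperature; data normalized to unbound and bound peptide controls, concentration-response.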

Sequence of Thyroid hormone receptor beta (Homo sapiens) (P10828 whole entry, looked up): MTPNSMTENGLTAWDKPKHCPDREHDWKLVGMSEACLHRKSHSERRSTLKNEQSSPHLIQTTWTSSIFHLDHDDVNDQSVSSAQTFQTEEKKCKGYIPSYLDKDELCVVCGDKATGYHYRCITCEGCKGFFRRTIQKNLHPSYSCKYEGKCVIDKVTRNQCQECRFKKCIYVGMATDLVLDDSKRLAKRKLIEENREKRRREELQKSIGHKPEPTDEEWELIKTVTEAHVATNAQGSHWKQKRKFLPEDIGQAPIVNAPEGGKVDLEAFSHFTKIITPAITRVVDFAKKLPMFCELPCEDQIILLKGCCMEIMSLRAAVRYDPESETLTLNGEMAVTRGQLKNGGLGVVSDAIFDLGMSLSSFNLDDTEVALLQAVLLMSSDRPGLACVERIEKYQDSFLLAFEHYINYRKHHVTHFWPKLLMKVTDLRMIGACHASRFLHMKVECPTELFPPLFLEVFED

Structure (SMILES) | Potency
CC(NC(=O)Nc1ccc(O)cc1)(C(F)(F)F)C(F)(F)F | inactive
CC1=NN(Cc2ccccc2)C(=O)C1 | inactive

Source: PubChem BioAssay AID1573 (National Center for Advancing Translational Sciences (NCATS), 2009)
